# Source: PubChem BioAssay (NCATS)
# Records with an inconclusive call do not appear. Where a call stands in place of a potency, no number is given. A number with no mark means an inactive call. Active and inactive are the calls of the source. Calls come from the whole dose curve; as a rule, active = well fitted inhibition curve with a large enough effect; inconclusive = small, poorly fitted or top-dose-only effect; inactive = flat fitted curve, though single readings scatter.
# Experiments:
# GB4 = test: qHTS profiling for inhibitors of Plasmodium falciparum proliferation (AID 504749); note: potency is the fitted concentration of half-maximal effect; details: P. falciparum in erythrocytes, SYBR Green DNA, 72 h; series mostly up to 28.7 µM
# In short: (§1)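 Quantitative HTS: compounds pinned into medium, infected erythrocytes added (0.3% parasitemia, 2.5% hematocrit), 72 h culture at 37 C under 5% CO2. Saponin/Triton lysis with SYBR Green I, overnight RT, then fluorescence read.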
# HB3 = test: as above; details: P. falciparum in erythrocytes, SYBR Green DNA, 72 h; series mostly up to 28.7 µM
# In short: as §1
# ICS = test: as above; details: P. falciparum in erythrocytes, SYBR Green DNA, 72 h; series mostly up to 28.7 µM
# In short: as §1
# JCK = test: as above; details: P. falciparum in erythrocytes, SYBR Green DNA, 72 h; series mostly up to 28.7 µM
# In short: as §1
# N140 = test: as above; details: P. falciparum in erythrocytes, SYBR Green DNA, 72 h; series mostly up to 28.7 µM
# In short: as §1
# P93_24 = test: as above; details: P. falciparum in erythrocytes, SYBR Green DNA, 72 h; series mostly up to 28.7 µM
# In short: as §1
# P94_40 = test: as above; details: P. falciparum in erythrocytes, SYBR Green DNA, 72 h; series mostly up to 28.7 µM
# In short: as §1
# PAD = test: as above; details: P. falciparum in erythrocytes, SYBR Green DNA, 72 h; series mostly up to 28.7 µM
# In short: as §1
# PC15 = test: as above; details: P. falciparum in erythrocytes, SYBR Green DNA, 72 h; series mostly up to 28.7 µM
# In short: as §1
# PC26 = test: as above; details: P. falciparum in erythrocytes, SYBR Green DNA, 72 h; series mostly up to 28.7 µM
# In short: as §1
# PC49 = test: as above; details: P. falciparum in erythrocytes, SYBR Green DNA, 72 h; series mostly up to 28.7 µM
# In short: as §1
# SC27B = test: as above; details: P. falciparum in erythrocytes, SYBR Green DNA, 72 h; series mostly up to 28.7 µM
# In short: as §1
# TAB109 = test: as above; details: P. falciparum in erythrocytes, SYBR Green DNA, 72 h; series mostly up to 28.7 µM
# In short: as §1
# TAB113 = test: as above; details: P. falciparum in erythrocytes, SYBR Green DNA, 72 h; series mostly up to 28.7 µM
# In short: as §1
# TAB165 = test: as above; details: P. falciparum in erythrocytes, SYBR Green DNA, 72 h; series mostly up to 28.7 µM
# In short: as §1
# KB-3-1 = test: Cytotoxic Profiling of Annotated Libraries Using Quantitative High-Throughput Screening (AID 1296008); details: Five cell lines viability, CellTiter-Glo ATP luminescence, 48-72 h; max response: stronger effect = lower value
# In short: (§2)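 Compounds were pin-transferred onto cells and incubated 48 or 72 hr at 37 degree Celsius, 95% humidity. CellTiter-Glo was added, plates sat 10 min at room temperature, then ATP-coupled luminescence was imaged as the viability read-out.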
# W2 = test: qHTS profiling for inhibitors of Plasmodium falciparum proliferation (AID 504749); note: potency is the fitted concentration of half-maximal effect; details: P. falciparum in erythrocytes, SYBR Green DNA, 72 h; series mostly up to 28.7 µM
# In short: as §1
# HaCat = test: Cytotoxic Profiling of Annotated Libraries Using Quantitative High-Throughput Screening (AID 1296008); details: Five cell lines viability, CellTiter-Glo ATP luminescence, 48-72 h; max response: stronger effect = lower value
# In short: as §2
# Note: nearly all actives have a fitted effect of over 60% in size.
SMILES,Potency (GB4),Potency (HB3),Potency (ICS),Potency (JCK),Potency (N140),Potency (P93_24),Potency (P94_40),Potency (PAD),Potency (PC15),Potency (PC26),Potency (PC49),Potency (SC27B),Potency (TAB109),Potency (TAB113),Potency (TAB165),max response (KB-3-1),Potency (W2),max response (HaCat)
Cc1c(C(N)=O)cc([N+](=O)[O-])cc1[N+](=O)[O-],inactive,inactive,inactive,inactive,inactive,inactive,inactive,inactive,inactive,inactive,inactive,inactive,inactive,inactive,inactive,–,–,–
CCCC1O[C@@H]2C[C@H]3[C@@H]4CCC5=CC(=O)C=C[C@]5(C)[C@H]4[C@@H](O)C[C@]3(C)[C@]2(C(=O)CO)O1 (stereo not given in full),–,–,–,–,–,–,–,–,–,–,–,–,–,–,–,0.499%,–,–
CC(C)COC(=O)OCN1C(=O)CN(CCN2CC(=O)N(COC(=O)OCC(C)C)C(=O)C2)CC1=O,inactive,inactive,inactive,inactive,inactive,inactive,inactive,inactive,inactive,inactive,inactive,inactive,inactive,inactive,inactive,6.86%,inactive,–
Nc1ccc(C(=O)Nc2ccccc2N)cc1,inactive,inactive,inactive,inactive,inactive,inactive,inactive,inactive,inactive,inactive,inactive,inactive,inactive,inactive,inactive,-27.7%,–,–
C1CCc2nnnn2CC1,inactive,inactive,inactive,inactive,inactive,inactive,inactive,inactive,inactive,inactive,inactive,inactive,inactive,inactive,inactive,18.9%,inactive,–
COC(=O)[C@H]1[C@H]2C[C@H]3c4[nH]c5ccccc5c4CCN3C[C@H]2CC[C@@H]1O,inactive,–,–,–,–,–,–,–,–,inactive,–,–,–,–,–,-10.9%,inactive,–
N[C@H](CO)C(=O)O,inactive,inactive,inactive,inactive,inactive,inactive,inactive,inactive,inactive,inactive,inactive,inactive,inactive,inactive,inactive,-2.03%,inactive,–
CC(C)N=C(N)/N=C(\N)Nc1ccc(Cl)cc1,–,–,–,–,–,–,–,–,0.708 µM (active),1.61 µM (active),–,–,–,inactive,–,-14.7%,1.28 µM (active),0.505%
COc1cc(NS(C)(=O)=O)ccc1Nc1c2ccccc2nc2ccccc12,–,5.01 µM (active),1.58 µM (active),3.55 µM (active),2 µM (active),3.16 µM (active),2.51 µM (active),1.41 µM (active),2.82 µM (active),5.36 µM (active),3.16 µM (active),2.24 µM (active),3.16 µM (active),2 µM (active),2.24 µM (active),–,2.13 µM (active),–
NCCc1ccn[nH]1,inactive,inactive,inactive,inactive,inactive,inactive,inactive,inactive,inactive,inactive,inactive,inactive,inactive,inactive,inactive,–,inactive,–
c1ccc(-c2ccc(C(c3ccccc3)n3ccnc3)cc2)cc1 (stereo not given),8.49 µM (active),10 µM (active),2.24 µM (active),–,7.08 µM (active),3.16 µM (active),11.2 µM (active),7.94 µM (active),11.2 µM (active),12 µM (active),–,6.31 µM (active),8.91 µM (active),11.2 µM (active),2.82 µM (active),–,5.36 µM (active),–
CC(Cc1cccc(C(F)(F)F)c1)NCCOC(=O)c1ccccc1 (stereo not given),–,inactive,inactive,inactive,inactive,inactive,inactive,inactive,inactive,inactive,inactive,inactive,inactive,inactive,inactive,–,–,–
CO/N=C1\CN(c2nc3c(cc2F)c(=O)c(C(=O)O)cn3C2CC2)CC1CN (stereo not given),9.53 µM (active),11.2 µM (active),5.62 µM (active),–,–,8.91 µM (active),–,–,–,–,inactive,–,5.01 µM (active),–,–,–,5.36 µM (active),–
O=C(O)CCCCC(=O)O,inactive,inactive,inactive,inactive,inactive,inactive,inactive,inactive,inactive,inactive,inactive,inactive,inactive,inactive,inactive,–,inactive,–
Cc1cccn2c(=O)c(-c3nnn[nH]3)cnc12,inactive,inactive,inactive,inactive,inactive,inactive,inactive,inactive,inactive,inactive,inactive,inactive,inactive,inactive,inactive,–,inactive,–
CC(=O)OCC(=O)NCCCOc1cccc(CN2CCCCC2)c1,inactive,inactive,inactive,inactive,inactive,inactive,inactive,inactive,inactive,inactive,inactive,inactive,inactive,inactive,inactive,–,inactive,–
CC(C)(Oc1ccc(Cl)cc1)C(=O)O,inactive,inactive,inactive,inactive,inactive,inactive,inactive,inactive,inactive,inactive,inactive,inactive,inactive,inactive,inactive,–,inactive,–
NCCC(O)(P(=O)(O)O)P(=O)(O)O,inactive,inactive,inactive,inactive,inactive,inactive,inactive,inactive,inactive,inactive,inactive,inactive,inactive,inactive,inactive,–,inactive,–
CCN(CC)CCNC(=O)COc1ccc(Cl)cc1,–,inactive,12.6 µM (active),inactive,12.6 µM (active),11.2 µM (active),–,11.2 µM (active),inactive,–,–,11.2 µM (active),–,inactive,11.2 µM (active),–,13.5 µM (active),–
CN1C2CCC1CC(OC(=O)c1c[nH]c3ccccc13)C2 (stereo not given),inactive,inactive,inactive,inactive,inactive,inactive,inactive,inactive,–,–,inactive,inactive,inactive,inactive,inactive,–,inactive,–
CCN1CCCC1=O,inactive,inactive,inactive,inactive,inactive,inactive,inactive,inactive,inactive,inactive,inactive,inactive,inactive,inactive,inactive,–,inactive,–
CCCCc1nc(Cl)c(CO)n1Cc1ccc(-c2ccccc2-c2nn[nH]n2)cc1,–,–,7.94 µM (active),inactive,12.6 µM (active),–,10 µM (active),–,inactive,–,inactive,–,–,–,8.91 µM (active),–,10.7 µM (active),–
Oc1c(Cl)cc(Cl)cc1Sc1cc(Cl)cc(Cl)c1O,inactive,inactive,inactive,inactive,inactive,inactive,inactive,inactive,inactive,inactive,inactive,inactive,inactive,inactive,inactive,–,inactive,–
Nc1ccc(C(=O)O)cc1,inactive,inactive,inactive,inactive,inactive,inactive,inactive,inactive,inactive,inactive,inactive,inactive,inactive,inactive,inactive,–,inactive,–
